# Compound activity as filed in PubChem BioAssay.
# bovine MsrA act – bovine methionine sulfoxide reductase A activation | purified bovine MsrA, absorbance read-out | activation, % at 10.6 µM | hit rate 0.3% among 360,000; in the data active means activation above about 7.5%;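 further: 0% = vehicle and 100% = reference activator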
# MsrA inhibitor – inhibits bovine methionine sulfoxide reductase A. inhibition, % at 15.5 µM. hit rate 0.75% among 360,000. AID 651718. purified bovine MsrA, absorbance read-out; in the data active means inhibition above about 4.5%;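 further: 0% = vehicle wells with enzyme and 100% = reference inhibitor wells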
# HGIII-sPLA2 inh – Blocks human group III sPLA2 activity; hit rate 0.56% among 370,000; Q9NZ20; QFRET BODIPY PC-A2 liposome hydrolysis, fluorescence; inhibition, % at 12.2 µM; AID 743126;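 active means inhibition above mean plus 3 SD of compounds lying within the high and low control bounds, cut at about 19% in these data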;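 further: 0% = median of test compound wells and 100% = no enzyme DMSO wells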
# Target sequence (Q9NZ20 whole entry, looked up): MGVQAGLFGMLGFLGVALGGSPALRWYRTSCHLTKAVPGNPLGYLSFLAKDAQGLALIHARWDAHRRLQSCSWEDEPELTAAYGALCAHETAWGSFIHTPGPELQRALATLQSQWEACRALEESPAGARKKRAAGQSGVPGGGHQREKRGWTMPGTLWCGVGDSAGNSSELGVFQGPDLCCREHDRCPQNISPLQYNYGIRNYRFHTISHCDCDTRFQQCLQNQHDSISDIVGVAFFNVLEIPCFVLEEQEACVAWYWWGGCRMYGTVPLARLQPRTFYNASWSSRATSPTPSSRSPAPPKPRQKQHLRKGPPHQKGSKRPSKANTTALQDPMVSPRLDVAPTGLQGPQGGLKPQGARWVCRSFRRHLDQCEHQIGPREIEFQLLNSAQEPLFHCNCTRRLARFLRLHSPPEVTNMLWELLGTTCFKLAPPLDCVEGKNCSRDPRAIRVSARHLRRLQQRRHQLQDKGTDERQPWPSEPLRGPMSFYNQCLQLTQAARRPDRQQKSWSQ
# rCAG binder – r(CAG) repeat RNA binding; TO-PRO-1 dye displacement fluorescence; inhibition, % at 3 µM; hit rate 1.3% among 370,000;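 active means inhibition above the plate cutoff, the mean of all test compounds on that plate plus 3 SD, cut at about 35% in these data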;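 further: 0% = DMSO alone and 100% = 100 µM mitoxantrone as full dye displacement; higher means more dye released from RNA so lower well fluorescence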
# rCAG binder conf – r(CAG) RNA repeat binding, confirmation; inhibition, % at 3 µM; TO-PRO-1 dye displacement fluorescence; hit rate 70% among 4,300; shares compounds with rCAG binder; AID 652065;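 active means inhibition above a per-plate cutoff, the mean inhibition of sample wells plus 3 SD, cut at about 35% in these data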;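 further: loss of TO-PRO-1 fluorescence as compound displaces dye from 1x1 AA loop RNA; 0% = DMSO only wells and 100% = 100 µM mitoxantrone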
# DNA CAG counter – disrupts DNA CAG TO-PRO-1 complex, flagging rCAG hits | inhibition, % at 3 µM | d(CAG) DNA oligo TO-PRO-1 dye displacement, fluorescence | hit rate 94% among 4,300 | shares compounds with rCAG binder;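 active means inhibition above its plate's cutoff, the mean test-well inhibition plus 3 SD, cut at about 4.8% in these data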;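 further: 0% = DNA dye mix with DMSO and 100% = 100 µM mitoxantrone; hits displace the dye from DNA and so lower well fluorescence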
# dCAG dye DR – counter-screen for rCAG binders: inhibitors of DNA CAG TO-PRO-1 complex; shares compounds with rCAG binder; DNA CAG/GTC duplex TO-PRO-1 dye displacement fluorescence; IC50, µM; hit rate 20% among 250; AID 686960; in the data active means IC50 below about 10 µM
# Active calls of the source: *; nt = no result shown. Only some compounds are listed: those with a hit (about 2.8% of all), similar ones and a draw of the others.
SMILES,bovine MsrA act,MsrA inhibitor,HGIII-sPLA2 inh,rCAG binder,rCAG binder conf,DNA CAG counter,others
COc1ccc(C=Nn2c(-c3ccc(F)cc3)n[nH]c2=S)cc1OCc1ccccc1,nt,nt,3,35*,39*,12*,
Cc1ccc([C@@H]2[C@@H]3C(=O)N(C)C(=O)[C@@H]3[C@]3(Cc4ccccc4)C(=O)N(Cc4ccccc4)CC(=O)N23)o1,0,-1,4,-5,nt,nt,
O=C(Nc1ccc(-c2csc(Nc3ccc(Cl)cc3)n2)cc1)c1cccc(C(F)(F)F)c1,nt,3,11,44*,14,11*,
COC(=O)CN1C(=S)N(c2ccc(OC)cc2)C(=O)/C1=C/c1ccc(OC)cc1,-10,2,-16,-1,nt,nt,
C=CCOC(=O)c1cc(-c2ccc(/C=C3\C(=O)NC(=O)C(C#N)=C3C)o2)ccc1Cl,-3,3,3,63*,87*,51*,
Cc1nc2c(C(=O)NCCc3ccccc3)c[nH]n2c(=O)c1Cl,1,1,-36,64*,54*,13*,
CC(=O)Nc1sc2c(c1C(c1ccccn1)N1CCN(C)CC1)CCCC2 (stereo not drawn),-1,0,-2,-4,nt,nt,
O=C(NNC(=S)NC(=O)c1cccs1)c1ccc(O)cc1,-1,1,9,2,nt,nt,
O=C1C(=Cc2ccco2)CCC1=Cc1ccco1,-12,2,-4,66*,78*,44*,
O=C(CSc1nnc(SCc2cccc3ccccc23)s1)Nc1ccc(C(=O)O)cc1,1,-2,-33,67*,68*,30*,
Cc1sc(NC(=O)C2CC=CCC2C(=O)O)c(C(=O)OC(C)C)c1C (stereo not drawn),1,2,5,41*,33,5.8*,
C/C(CC(=O)N1CCCC1)=N\NC(=O)c1cc2ccccc2cc1O,-8,3,-1,38*,15,6.2*,
CCOc1ccc(NC(=O)c2cc3ccccc3cc2O)cc1,-4,2,-40,15,nt,nt,
COc1ccc2c(c1)C(=O)N(CCc1ccc(S(=O)(=O)NC(=O)NC3CCCCC3)cc1)C(=O)C2(C)C,-2,-1,-22,38*,53*,15*,
NS(=O)(=O)c1cccc(NC(=O)CSc2nc3nc(-c4cccs4)cc(C(F)(F)F)c3c(=O)[nH]2)c1,-2,2,-12,50*,77*,45*,
CC(=O)c1ccc(NC(=O)CSC2=NS(=O)(=O)c3cc(Cl)ccc3N2)cc1,-2,-1,-33,61*,44*,14*,
Cc1ccc2c(c1)nnn2C1CCN(C(=O)Nc2ccccc2C)CC1,-2,1,-1,-6,nt,nt,
O=C(NC1CC1)c1sc2ccccc2c1Cl,0,0,11,0,nt,nt,
N#CC1=C(SCc2ccccc2)NC2=C(C(=O)CCC2)C1c1ccc2c(c1)OCO2 (stereo not drawn),-2,2,4,9,nt,nt,
O=[N+]([O-])c1ccc2[nH]cc(S(=O)(=O)N3CCN(c4cccc(Cl)c4)CC3)c2c1,-2,2,-11,43*,37*,20*,
O=C(C1=C[C@@H](C2CC2)C[C@@H](OCCCCO)O1)N1CCOCC1,-1,1,6,3,nt,nt,
COc1ccccc1CNC(=O)CSc1cc(=O)n(C)c2ccccc12,-1,1,1,-3,nt,nt,
Cc1c(C(=O)NC(C)CN2CCCCC2)oc2ccccc12 (stereo not drawn),-13,0,4,-2,nt,nt,
CCc1nc(SCC(=O)N2CCCC2)c2c(=O)n(C)c(=O)n(C)c2n1,-2,2,9,-8,nt,nt,
O=C(O)Cc1ccc(N2N=C(c3ccccc3)CC2=O)cc1,-7,-1,6,68*,22,6.0*,
SMILES,bovine MsrA act,MsrA inhibitor,HGIII-sPLA2 inh,rCAG binder,rCAG binder conf,DNA CAG counter,others
NC1=NC(=O)/C(=C/c2cn(Cc3ccccc3)c3ccccc23)S1,-13,0,-6,44*,18,11*,
Cc1cc(C)c(NC(=O)COC(=O)c2cccc3c2C(=O)c2ccccc2C3=O)c(C)c1,6,1,4,9,nt,nt,
O=C(O)c1ccccc1NC(=O)c1ccccc1Nc1ccccc1,-6,1,-20,83*,67*,29*,
Clc1ccccc1-c1ccc(/C=N/Nc2nncc(-c3ccccc3)n2)o1,-6,1,2,9,nt,nt,
N#Cc1sc2nccc(Nc3ccccc3)c2c1N,-8,3,1,38*,2,0,
O=C(O)CC(NC(=O)C1c2ccccc2Oc2ccccc21)c1ccc(OC2CCCC2)cc1 (stereo not drawn),-6,0,-34,50*,48*,12*,
CCOC(=O)C1(CCCc2ccccc2)CCN(C(=O)c2cncs2)CC1,-1,0,-12,-10,nt,nt,
O=C(O)CN1C(=O)/C(=C\c2cccc(OCc3ccccc3)c2)SC1=S,-5,0,-42,81*,72*,35*,
CC(C)CC(N)c1csc(Nc2ccc(C(=O)c3ccccc3)cc2)n1 (stereo not drawn),-8,-2,9,16,nt,nt,
O=C(NCc1ccccn1)C1Nc2ccc(OC(F)(F)F)cc2C2C=CCC12 (stereo not drawn),-10,0,5,37*,2,2,
CCOC(=O)Nc1sc2c(c1C(=O)OCC)CCC2,-3,1,8,5,nt,nt,
Nn1c(SCC(=O)Nc2ccc(S(N)(=O)=O)cc2)nnc1-c1ccco1,-5,0,1,4,nt,nt,
C/C(=N/Nc1ncc(Br)cn1)c1ccc(Br)cc1,-4,1,-4,22,nt,nt,
O=C(Nc1sc2c(c1C(=O)O)CCCCC2)c1cccs1,4,3,-7,36*,19,4.7*,
O=S(=O)(Nc1ncnc2sc3c(c12)CCC3)c1ccc2ccccc2c1,-3,0,-53,69*,56*,21*,
COc1ccc(NC(C)=O)cc1NC(C)C(=O)Nc1cc(C(F)(F)F)ccc1N1CCOCC1 (stereo not drawn),-3,-1,1,16,nt,nt,
CC(=O)NCc1ccc(S(=O)(=O)N/N=C/c2ccccc2)cc1,-4,1,0,2,nt,nt,
O=C(O)c1cccc(-n2cccc2/C=C2/NC(=O)N(c3ccc(Cl)cc3)C2=O)c1,-6,1,-16,72*,69*,30*,
COc1cc(-c2nnc(COC(=O)c3cccn3C)o2)cc(OC)c1OC,-11,1,1,-1,nt,nt,
CC12CCC(=O)N1C(C(=O)Nc1nnc(SCc3ccccc3F)s1)CS2 (stereo not drawn),-4,-1,-7,7,nt,nt,
O=C(CC1S/C(=N/N=C/C=C/c2ccccc2)NC1=O)Nc1ccc(Cl)c(Cl)c1 (stereo not drawn),-2,0,0,12,nt,nt,
O=C(Nc1ccc(Cl)c(Cl)c1)Nc1nccs1,-2,2,-2,62*,17,22*,
O=C(Nc1ccccc1C(=O)O)c1ccc2c(c1)C(=O)N(c1cccc([N+](=O)[O-])c1)C2=O,-5,0,6,6,nt,nt,
O=C1NCCN1C(=O)c1ccco1,-2,-1,0,0,nt,nt,
